Test results published in the supplement of paper PMC8975748.
Where a name gives a salt, the structure may show the parent alone. ± gives the standard deviation of the averaged measurements.

Experiments:
[1] = tested on: Saccharomyces cerevisiae BY4741 SeMeCo community; assay: mean cell size (pixel area) (pixels); higher = larger cells; conditions: 10 µM; 24 h; SM minimal medium
Outline: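 A Saccharomyces cerevisiae BY4741 community carrying four plasmids, each with a fluorescent marker and each complementing one auxotrophy, was exposed for 24 h to drug at a final 10 µM in SM medium in acoustically predosed 384-well plates. The overnight preculture (OD600 = 1.0) was diluted to OD600 = 0.3 before 70 µl was added per well. Cells were then fixed with paraformaldehyde, imaged by automated confocal microscopy and analysed in Harmony to derive mean cell pixel area per well, averaged over 3 replicates. Same SeMeCo high-content imaging drug screen: Selleck FDA-approved drugs at 10 µM, 24 h in SM medium, 384-well plates, 3 replicates.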

[2] = tested on: Saccharomyces cerevisiae BY4741 SeMeCo community; assay: z-score of prototroph abundance vs DMSO median; higher = larger share of this subpopulation than in DMSO controls; conditions: 10 µM; 24 h; SM minimal medium; subpopulation (auxotrophy): Prototroph
Outline: (§1)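 Cells of a Saccharomyces cerevisiae BY4741 community, carrying four plasmids that each restored one auxotrophy and encoded a distinct fluorescent protein, were pre-grown overnight to OD600 1.0 and diluted to 0.3. A 70 µl volume was added to 384-well plates acoustically predosed with library drugs (10 µM final) and grown 24 h in minimal SM medium. After paraformaldehyde fixation, automated confocal microscopy was used, with single-auxotroph fluorescent strains for thresholds and autofluorescence correction. The abundance of each subpopulation was scored as a z-score against the vehicle-well median.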

[3] = tested on: Saccharomyces cerevisiae BY4741 SeMeCo community; assay: z-score of subpopulation abundance vs DMSO median, subpopulation auxotrophic for M; higher = larger share of this subpopulation than in DMSO controls; conditions: 10 µM; 24 h; SM minimal medium; subpopulation (auxotrophy): M
Outline: as §1

[4] = tested on: Saccharomyces cerevisiae BY4741 SeMeCo community; assay: z-score of subpopulation abundance vs DMSO median, subpopulation auxotrophic for L; higher = larger share of this subpopulation than in DMSO controls; conditions: 10 µM; 24 h; SM minimal medium; subpopulation (auxotrophy): L
Outline: as §1

[5] = tested on: Saccharomyces cerevisiae BY4741 SeMeCo community; assay: z-score of subpopulation abundance vs DMSO median, subpopulation auxotrophic for U; higher = larger share of this subpopulation than in DMSO controls; conditions: 10 µM; 24 h; SM minimal medium; subpopulation (auxotrophy): U
Outline: as §1

[6] = tested on: Saccharomyces cerevisiae BY4741 SeMeCo community; assay: z-score of subpopulation abundance vs DMSO median, subpopulation auxotrophic for H; higher = larger share of this subpopulation than in DMSO controls; conditions: 10 µM; 24 h; SM minimal medium; subpopulation (auxotrophy): H
Outline: as §1

[7] = tested on: Saccharomyces cerevisiae BY4741 SeMeCo community; assay: z-score of subpopulation abundance vs DMSO median, subpopulation auxotrophic for LU; higher = larger share of this subpopulation than in DMSO controls; conditions: 10 µM; 24 h; SM minimal medium; subpopulation (auxotrophy): LU
Outline: as §1

[8] = tested on: Saccharomyces cerevisiae BY4741 SeMeCo community; assay: z-score of subpopulation abundance vs DMSO median, subpopulation auxotrophic for LM; higher = larger share of this subpopulation than in DMSO controls; conditions: 10 µM; 24 h; SM minimal medium; subpopulation (auxotrophy): LM
Outline: as §1

[9] = tested on: Saccharomyces cerevisiae BY4741 SeMeCo community; assay: z-score of subpopulation abundance vs DMSO median, subpopulation auxotrophic for HM; higher = larger share of this subpopulation than in DMSO controls; conditions: 10 µM; 24 h; SM minimal medium; subpopulation (auxotrophy): HM
Outline: as §1

[10] = tested on: Saccharomyces cerevisiae BY4741 SeMeCo community; assay: z-score of subpopulation abundance vs DMSO median, subpopulation auxotrophic for HU; higher = larger share of this subpopulation than in DMSO controls; conditions: 10 µM; 24 h; SM minimal medium; subpopulation (auxotrophy): HU
Outline: as §1

[11] = tested on: Saccharomyces cerevisiae BY4741 SeMeCo community; assay: z-score of subpopulation abundance vs DMSO median, subpopulation auxotrophic for UM; higher = larger share of this subpopulation than in DMSO controls; conditions: 10 µM; 24 h; SM minimal medium; subpopulation (auxotrophy): UM
Outline: as §1

[12] = tested on: Saccharomyces cerevisiae BY4741 SeMeCo community; assay: z-score of subpopulation abundance vs DMSO median, subpopulation auxotrophic for HL; higher = larger share of this subpopulation than in DMSO controls; conditions: 10 µM; 24 h; SM minimal medium; subpopulation (auxotrophy): HL
Outline: as §1

[13] = tested on: Saccharomyces cerevisiae BY4741 SeMeCo community; assay: z-score of subpopulation abundance vs DMSO median, subpopulation auxotrophic for HLU; higher = larger share of this subpopulation than in DMSO controls; conditions: 10 µM; 24 h; SM minimal medium; subpopulation (auxotrophy): HLU
Outline: as §1

[14] = tested on: Saccharomyces cerevisiae BY4741 SeMeCo community; assay: z-score of subpopulation abundance vs DMSO median, subpopulation auxotrophic for HUM; higher = larger share of this subpopulation than in DMSO controls; conditions: 10 µM; 24 h; SM minimal medium; subpopulation (auxotrophy): HUM
Outline: as §1

[15] = tested on: Saccharomyces cerevisiae BY4741 SeMeCo community; assay: z-score of subpopulation abundance vs DMSO median, subpopulation auxotrophic for LUM; higher = larger share of this subpopulation than in DMSO controls; conditions: 10 µM; 24 h; SM minimal medium; subpopulation (auxotrophy): LUM
Outline: as §1

[16] = tested on: Saccharomyces cerevisiae BY4741 SeMeCo community; assay: z-score of subpopulation abundance vs DMSO median, subpopulation auxotrophic for HLUM; higher = larger share of this subpopulation than in DMSO controls; conditions: 10 µM; 24 h; SM minimal medium; subpopulation (auxotrophy): HLUM
Outline: as §1

[17] = tested on: Saccharomyces cerevisiae BY4741 SeMeCo community; assay: z-score of subpopulation abundance vs DMSO median, subpopulation auxotrophic for HLM; higher = larger share of this subpopulation than in DMSO controls; conditions: 10 µM; 24 h; SM minimal medium; subpopulation (auxotrophy): HLM
Outline: as §1

Compound	mean cell size [1]	z-score of prototroph abundance [2]	z-score of subpopulation abundance [3]	z-score of subpopulation abundance [4]	z-score of subpopulation abundance [5]	z-score of subpopulation abundance [6]	z-score of subpopulation abundance [7]	z-score of subpopulation abundance [8]	z-score of subpopulation abundance [9]	z-score of subpopulation abundance [10]	z-score of subpopulation abundance [11]	z-score of subpopulation abundance [12]	z-score of subpopulation abundance [13]	z-score of subpopulation abundance [14]	z-score of subpopulation abundance [15]	z-score of subpopulation abundance [16]	z-score of subpopulation abundance [17]
CC[N+](CC)(CC)CC [Tetraethylammonium bromide]	12.27 ± 0.094	-0.64	0.89	-0.06	1.19	-0.73	1.18	0.41	0.22	-0.09	0.12	-0.73	0.38	-0.37	0.28	1.04	–
COCC1=C(C(=O)OC(C)OC(=O)OC(C)C)N2C(=O)[C@@H](NC(=O)/C(=N\OC)c3csc(N)n3)[C@H]2SC1 (some centres not stated) [Cefpodoxime proxetil]	12.25 ± 0.089	-0.89	0.5	-0.07	0.51	-0.09	0.31	0.62	0.76	0.99	0.01	-0.24	0.57	0.76	0.36	0.35	–
CC/C(=C(/CC)c1ccc(O)cc1)c1ccc(O)cc1 [Diethylstilbestrol]	12.85 ± 0.035	–	0.52	-0.38	-1.17	0.17	-1.48	-0.03	-0.17	-1.29	-1.59	-0.25	-1.06	-1.46	-1.01	-1.31	–
O=C(Cn1cnnn1)N[C@@H]1C(=O)N2C(C(=O)O)=C(CSc3nncs3)CS[C@H]12 [Ceftezole]	12 ± 0.2	–	-1.1	-0.41	0.9	-1.12	0.9	-0.52	-1.26	-0.51	-0.37	–	-0.25	-1.25	0.28	0.55	–
Cc1ncc([N+](=O)[O-])n1C [Dimetridazole]	12.5 ± 0.19	0.38	-0.26	-1.34	-0.07	0.05	-0.31	-0.99	-0.42	0.17	-0.37	-0.32	-0.59	0.28	-1.1	0.31	–
Cc1ccc(C(=O)C(C)CN2CCCCC2)cc1 (configuration not stated) [Tolperisone HCl]	–	1.01	0.72	-0.42	-0.15	-0.79	-0.75	-0.14	-0.34	-0.2	-0.03	-0.34	-0.71	–	–	-0.57	-0.48
COc1cc(NS(=O)(=O)c2ccc(N)cc2)ncn1 [Sulfamonomethoxine]	12.3 ± 0.041	0	-0.64	0	1.19	-0.96	1.01	-0.55	-1.46	0.5	0.65	-0.82	0.33	0.06	0.5	0.33	–
CN[C@@H]1[C@H](O[C@H]2[C@H](O[C@H]3[C@H](O)[C@@H](O)[C@H](N=C(N)N)[C@@H](O)[C@@H]3N=C(N)N)O[C@@H](C)[C@]2(O)C=O)O[C@@H](CO)[C@H](O)[C@H]1O [Streptomycin sulfate]	11.99 ± 0.031	0.05	-0.43	–	1.16	0.36	-0.25	-0.12	0.19	0.65	0.8	-0.36	-0.4	0.39	-0.33	-0.41	-0.57
NC(=O)C(c1ccccc1)(c1ccccc1)[C@@H]1CCN(CCc2ccc3c(c2)CCO3)C1 [Darifenacin HBr]	–	0.34	0.85	-0.21	0.01	-1.43	-0.1	-0.2	-0.73	–	0.53	-0.56	-0.45	0.05	-0.55	-0.5	–
C[C@@H](O)[C@H]1C(=O)N2C(C(=O)O)=C(S[C@@H]3CN[C@H](C(=O)N(C)C)C3)[C@H](C)[C@H]12 [Meropenem Trihydrate]	–	-0.19	0.89	0.38	–	1.09	0.63	0.14	1.13	-0.59	-0.82	0.55	0.91	-0.48	-0.3	-0.25	–
CC(C)(C)C1CCC(CC2=C(O)c3ccccc3C(=O)C2=O)CC1 (configuration not stated) [Buparvaquone]	–	-0.85	2.2	0.5	-0.95	-0.05	0.03	0.78	1.55	-0.75	0.54	-0.13	0.03	0.83	0.35	0.04	–
CC[C@H]1OC(=O)[C@H](C)[C@@H](O[C@H]2C[C@@](C)(OC)[C@@H](O)[C@H](C)O2)[C@H](C)[C@@H](O[C@@H]2O[C@H](C)C[C@H](N(C)C)[C@H]2O)[C@](C)(O)C[C@@H](C)CN[C@H](C)[C@@H](O)[C@]1(C)O [Azathramycin]	12.5 ± 0.16	–	0	-0.61	0.07	0.33	-0.39	–	0.1	-0.16	0.42	-0.33	-1.12	0.01	–	-0.5	–
CO[C@H]1C[C@@H]2CC[C@@H](C)[C@@](O)(O2)C(=O)C(=O)N2CCCC[C@H]2C(=O)O[C@H]([C@H](C)C[C@@H]2CC[C@H](n3cnnn3)[C@H](OC)C2)CC(=O)[C@H](C)/C=C(\C)[C@@H](O)[C@@H](OC)C(=O)[C@H](C)C[C@H](C)/C=C/C=C/C=C/1C [Zotarolimus(ABT-578)]	13.94 ± 0.041	-17.5	-0.02	0.32	3.68	14.4	3.23	–	23.2	23.5	7.28	–	18.8	22.3	–	–	–
CC[C@H](C)C[C@H](C)CCCCCCCCC(=O)N[C@H]1C[C@@H](O)[C@@H](NCCN)NC(=O)[C@@H]2[C@@H](O)CCN2C(=O)[C@H]([C@H](O)CCN)NC(=O)[C@H]([C@H](O)[C@@H](O)c2ccc(O)cc2)NC(=O)[C@@H]2C[C@@H](O)CN2C(=O)[C@H]([C@@H](C)O)NC1=O [Caspofungin Acetate]	12.17 ± 0.068	-12.2	-8.37	–	-3.79	31.6	-0.13	1.23	-0.2	8.05	-2.51	51.3	13.9	10.8	5.81	127	45.5
